Calls of active or inactive are those of the source. How the calls were made is not given here.

This experiment relates to Aerobactin synthetase IucA (Klebsiella pneumoniae hvKP1). Nature of the experiment: IucA enzyme inhibition, primary screen, biochemical, Spectrum library (AID 1346200).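 Further: 100% = wells without compound and 0% = wells lacking enzyme.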 The conditions noted are these: malachite green pyrophosphate, A620, at 8 µM, active compounds read low.
Consider `CC(C)CCCC(C)N` (stereo unspecified), for which the activity remaining is 121% (inactive).
As to `C/C1=C\CC(C)(C)/C=C/CC2(C)OC2CC1` (stereo unspecified), the activity remaining is 107% (inactive).
`Cn1c(=O)[nH]c2nc[nH]c2c1=O`: the activity remaining is 79.5% (inactive).
The value for `CO/N=C(\C(=O)NC1C(=O)N2C(C(=O)OCOC(=O)C(C)(C)C)=C(/C=C\c3scnc3C)CSC12)c1csc(N)n1` (stereo unspecified) was 120% (inactive); that for `COC(=O)C[C@@H]1C2(C)C(=O)[C@@H](CC3C2CC[C@]2(C)C3CC(=O)O[C@H]2c2ccoc2)[C@H](OC(C)=O)C1(C)C` (stereo partly specified) was 109% (inactive).
As for `O=C(OOC(=O)c1ccccc1)c1ccccc1`, the activity remaining is 113% (inactive).

Source of the values: PubChem BioAssay.
